Each structure is given as a SMILES string. About 83,000 compounds went through this panel and 20% of them were active in at least one assay; those are over-represented in the sample as a whole.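 Percent growth is the endpoint: 0 to 100 indicates growth inhibition (40 means 60% inhibition), 0 means no net growth, and negative values indicate cell death.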 Activity calls are given as the source filed them. Rule for the calls: active = growth percent below 10; inactive = the rest.

This note sets out measurements from PubChem BioAssay (NCI).

The test relates to HL-60(TB) leukemia. Kind of test: NCI-60 one-dose screen, 48 h (100 = growth as untreated, 0 = no growth, -100 = all killed). To be noted: 10 µM unless noted.
In the case of `COC(=O)C(CC(=O)c1ccc(-c2ccccc2)cc1)c1ccccc1` (stereo unspecified), the growth was 15.4% (inactive).

`CCC(C)N(CCNc1cc(OC)cc2cccnc12)CC(C)C` (stereo unspecified): the growth was 73.9% (inactive).

In the case of `COc1ccc(-c2csc(-c3cc(Cl)cc(Cl)c3Cl)n2)cc1`, the growth was 93.6% (inactive).

For `COc1ccc(C/C(C)=C(\c2ccc(Cl)cc2)c2ccc(OCCN3CCCCCC3)cc2)cc1`, the growth was 30.7% (inactive).

`COc1cc(NCC(C)(O)CN(CC(C)C)CC(C)C)c2nc(C)ccc2c1` (stereo unspecified): the growth is 71.4% (inactive).

For `O=C(Nc1nc2c(C(F)(F)F)cccc2s1)c1cc(Cl)ccc1O`, the growth is -38.8% (active).

Consider `NC(CC(=O)O)C(=O)OCc1ccccc1` (stereo unspecified), for which the growth was 101% (inactive).

Turning to `CCOC(=O)NC(Cc1ccccc1)c1ccccc1` (stereo unspecified), the growth is 94.2% (inactive).

Turning to `CN1CCOCCOCCOc2ccccc2NC(=O)c2nc(cnc2N)-c2ccc(cc2)S1(=O)=O`, the growth is -22.2% (active).

For the molecule `COc1cc(/C=C/c2c(C(C)=O)c(C)nc3ccccc23)cc(OC)c1OC`, the growth was 0.0645% (active).

Take `O=C(NCO)c1ccccc1`: the growth is 94.4% (inactive).

On to `COc1cccc(-n2cc(-c3nc(Cl)c4ccccc4n3)nn2)c1`, for which the growth is 97.3% (inactive).

For `C/C(=N\Nc1ccc([N+](=O)[O-])cn1)c1ccc(N)cc1`, the growth is -30.8% (active).

With `O=C(CCN1CCCC1)Nc1ccc2c(Nc3ccc(Br)cc3)c3ccccc3nc2c1`, the growth is -54.6% (active).

`Cc1ccc(S(=O)(=O)N2CCCN(c3nc(-c4ccccc4)nc4nc(-c5ccccc5)oc34)CC2)cc1`: the growth was 110% (inactive).

In the case of `CC[C@@H]1NC(=O)[C@H]([C@H](O)[C@H](C)C/C=C/c2ccc(CN3C(=O)CCCC3=O)cc2)N(C)C(=O)[C@H](C(C)C)N(C)C(=O)[C@H](CC(C)C)N(C)C(=O)[C@H](CC(C)C)N(C)C(=O)[C@@H](C)NC(=O)[C@H](C)NC(=O)[C@H](CC(C)C)N(C)C(=O)[C@H](C(C)C)NC(=O)[C@H](CC(C)C)N(C)C(=O)CN(C)C1=O`, the growth is 61.3% (inactive).

`Nc1nc(Cl)cc(Cl)n1`: the growth was 74.2% (inactive).

As to `CCn1cc(C(=O)O)c(=O)c2cc(F)c(N3CCNCC3)cc21`, the growth is 96.9% (inactive).

As to `C=C1CC2(OC1=O)C(=O)Nc1ccccc12` (stereo unspecified), the growth was 31.6% (inactive).

For `CCc1c(C)c2cc3c(c(C)c2oc1=O)OCC(=O)N3`, the growth is 75.9% (inactive).

As for `COc1cc(Cl)cc(-c2nn(-c3cccc(NC(=O)Nc4ccc(Cl)c(C(F)(F)F)c4)c3)cc2-c2ccncc2)c1`, the growth is -9.59% (active).

For `Clc1ccc(Oc2ccc(Nc3ncnc4onc(-c5ccccc5)c34)cc2)c(Cl)c1`, the growth was 100% (inactive).

Turning to `COc1ccc(-c2cc3c4c(nc5ccccc5c4c2)CC(c2cc(OC)c(OC)c(OC)c2)O3)cc1` (stereo unspecified), the growth is 106% (inactive).

Consider `O=c1c2cccc3c(Nc4ccccn4)ccc(c32)c2nc3ccccc3n12`, for which the growth was 62.3% (inactive).

For `Cc1c(Cl)cccc1NS(=O)(=O)c1ccccc1`, the growth was 113% (inactive).

On to `CCC[S@@](=O)c1ccc2nc(NC(=O)OC)[nH]c2c1`, for which the growth was 56.6% (inactive).
